Laboratory results: PubChem BioAssay (NCATS)
Inconclusive results are not listed. Active and inactive are the calls of the source. Unless noted, calls come from the whole dose curve; as a rule, active = well fitted curve in the direction sought with a large enough effect; inconclusive = small, poorly fitted or top-dose-only effect, or another doubt; inactive = no such curve, though single readings can be large; an effect the other way counts as inactive or inconclusive.

Legend:
[1] = Cellular Toxicity (caspase-3) HepG2 (AID 654);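 note: cells exposed to compound for 16 hours before reading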
Summary of the method: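 qHTS, HepG2, 1500 cells/well, complete medium; cpd 16 h 37 °C; Caspase-Glo 3/7, 20 min RT; lum. Norm: DMSO vs 100 uM tamoxifen; AC50 Hill fit.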

[2] = Cellular Toxicity (caspase-3) Jurkat (AID 655);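 note: cells exposed to compound for 16 h at 37 °C before reading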
Summary of the method: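 qHTS in human Jurkat T-cell leukemia line: 16 hr compound treatment at 37 °C, caspase-3/7 activity measured by Caspase-Glo luminescence. AC50 derived from Hill equation.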

[3] = Cellular Toxicity (caspase-3) HUV-EC-C (AID 656)
Summary of the method: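 Concentration-dependent caspase 3/7 induction was assessed in HUV-EC-C cells exposed for 16 hours. Data scaled between DMSO and tamoxifen (100 uM) controls.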

[4] = Cellular Toxicity (caspase-3) SHSY5Y (AID 657);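 note: cells exposed to compound for 16 hours at 37 °C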
Summary of the method: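 Readout: caspase-cleaved peptide-aminoluciferin substrate driving luciferase light in SH-SY5Y neuroblastoma cells after 16 h treatment. Response normalized to DMSO and 10 uM staurosporine controls.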

[5] = Cellular Toxicity (caspase-3) BJ (AID 658)
Summary of the method: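 Readout: Caspase-Glo 3/7 luminescence increase in BJ cells after 16 hr treatment at 37 °C. Staurosporine and tamoxifen served as positive controls; AC50 values came from Hill modelling of data normalized to DMSO and 10 uM staurosporine.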

[6] = Cellular Toxicity (caspase-3) MRC-5 (AID 659);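 note: cells exposed to compound for 16 h at 37 °C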
Summary of the method: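 Concentration-dependent caspase 3/7 activation is measured in human normal lung fibroblasts (MRC-5) following 16-hour treatment. AC50 values come from standard Hill-equation modeling of luminescence normalized to DMSO and 10 uM staurosporine.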

[7] = Cellular Toxicity (caspase-3) Mesangial (AID 660);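 note: combined caspase 3 and 7 activity read by Caspase-Glo luminescence; cells exposed to compound for 16 h before the caspase read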
Summary of the method: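 Concentration-response qHTS: compound-induced rise in caspase 3/7 luminescence in human mesangial cells after 16 h, normalized to DMSO and 100 uM tamoxifen controls.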

[8] = Cellular Toxicity (caspase-3) SK-N-SH (AID 661)
Summary of the method: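 Caspase 3/7 activation is measured as a luminescence increase from aminoluciferin released by substrate cleavage in SK-N-SH cells after 16 hr compound treatment; values are AC50 from concentration-response curves.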

[9] = Cellular Toxicity (caspase-3) H-4-II-E (AID 663);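 note: cells exposed to compound for 16 hr before readout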
Summary of the method: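 Apoptosis induction is scored as increased luminescence from caspase 3/7 substrate cleavage in rat hepatoma H-4-II-E cells exposed to compound for 16 hr. Activity is scaled between DMSO and 100 uM tamoxifen.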

[10] = target: 3',5'-cyclic-AMP phosphodiesterase 4B (Homo sapiens) (UniProt Q07343); assay: qHTS Assay for Inhibitors of PDE-IV (AID 607; active = well fitted activation curve with a large enough effect in the main read-out, with a control signal flat, not every such curve was filed as active)
Summary of the method: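 Cell-based read-out of cAMP via a modified cyclic nucleotide-gated channel and membrane potential dye (535/590 nm) in HEK293 cells expressing PDE4 endogenously. Compounds tested up to 22.9 uM final; 100 uM RO 20-1724 reference.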

Measured: outcome

3',5'-cyclic-AMP phosphodiesterase 4B (Homo sapiens), sequence (Q07343 whole entry, looked up): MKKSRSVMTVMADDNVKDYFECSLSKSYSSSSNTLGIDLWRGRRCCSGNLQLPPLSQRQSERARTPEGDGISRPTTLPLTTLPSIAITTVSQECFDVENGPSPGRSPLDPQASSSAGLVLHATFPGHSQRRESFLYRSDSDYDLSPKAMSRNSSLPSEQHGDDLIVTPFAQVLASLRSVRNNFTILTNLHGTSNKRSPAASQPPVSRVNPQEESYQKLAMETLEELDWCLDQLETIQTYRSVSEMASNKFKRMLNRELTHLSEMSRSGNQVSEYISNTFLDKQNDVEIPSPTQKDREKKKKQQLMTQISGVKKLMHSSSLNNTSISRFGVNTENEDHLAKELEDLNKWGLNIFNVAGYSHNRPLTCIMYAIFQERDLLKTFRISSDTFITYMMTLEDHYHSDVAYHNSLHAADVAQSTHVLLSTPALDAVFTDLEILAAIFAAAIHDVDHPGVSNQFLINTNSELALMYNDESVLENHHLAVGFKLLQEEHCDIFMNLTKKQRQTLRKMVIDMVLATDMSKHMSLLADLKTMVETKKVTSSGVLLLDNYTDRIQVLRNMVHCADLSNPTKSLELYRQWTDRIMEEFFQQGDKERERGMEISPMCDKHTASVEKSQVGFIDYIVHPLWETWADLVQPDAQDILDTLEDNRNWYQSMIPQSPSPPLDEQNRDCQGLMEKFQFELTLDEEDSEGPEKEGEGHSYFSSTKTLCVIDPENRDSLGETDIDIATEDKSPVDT

COc1ccc(O)cc1
not listed: [10]
inactive: all other assays above

CCN(CC)C(=O)c1cccc(C)c1
not listed: [10]
inactive: all other assays above

CC(=O)NS(=O)(=O)c1ccc(N)cc1
inactive: all assays above

CC(=O)Nc1ccc(C(=O)O)cc1
not listed: [10]
inactive: all other assays above

O=C(c1ccccc1)C(O)c1ccccc1 (stereo not given)
not listed: [10]
inactive: all other assays above

CC(=O)SC[C@@H](Cc1ccccc1)C(=O)NCC(=O)OCc1ccccc1
inactive: [10]

O=C1c2cccc(O)c2C(=O)c2c(O)cccc21
not listed: [10]
inactive: all other assays above

NCc1ccc(S(N)(=O)=O)cc1
inactive: [10]

O=C(Cn1ccnc1[N+](=O)[O-])NCCO
inactive: [10]

Cc1c(N(C)C)c(=O)n(-c2ccccc2)n1C
inactive: all assays above

CCCCCC(N)=O
not listed: [10]
inactive: all other assays above

CC(=O)OCC(COC(C)=O)OC(C)=O
not listed: [10]
inactive: all other assays above

CCCC(O)C(CC)CO (stereo not given)
not listed: [10]
inactive: all other assays above

CCc1cccc(CC)c1NC(=O)CN(CC(=O)O)CC(=O)O
inactive: [10]

O=C(O)CCCCC1CCSS1 (stereo not given)
not listed: [10]
inactive: all other assays above

CC(=O)Nc1ccccc1
not listed: [10]
inactive: all other assays above

Cc1cc(=O)[nH]c(=S)[nH]1
not listed: [10]
inactive: all other assays above

O=C1C(c2[nH]c3ccccc3c2O)=Nc2ccccc21
not listed: [10]
inactive: all other assays above

CC(=O)Nc1cccc(O)c1
not listed: [10]
inactive: all other assays above

FC(F)(F)C(Cl)Br (stereo not given)
not listed: [10]
inactive: all other assays above

CCCCOC(=O)c1ccc(N)cc1
inactive: all assays above

CN(C(=O)c1c(O)c2ccccc2n(C)c1=O)c1ccccc1
inactive: [10]

Nc1ccc(S(=O)(=O)c2ccc(N)cc2)cc1
inactive: all assays above

Cc1cc(C)nc(NS(=O)(=O)c2ccc(N)cc2)n1
inactive: all assays above

CC(C)(C)C(=O)OCOC(=O)[C@@H]1N2C(=O)[C@@H](NC(=O)[C@H](N)c3ccccc3)[C@H]2SC1(C)C
inactive: [10]

C=CCNC(N)=S
not listed: [10]
inactive: all other assays above

CC1CC(OC(=O)c2ccccc2O)CC(C)(C)C1 (stereo not given)
not listed: [10]
inactive: all other assays above

CCCCCCCC(=O)OCC(COC(=O)CCCCCCC)OC(=O)CCCCCCC
not listed: [10]
inactive: all other assays above

NC(N)=NCCN1CCCCCCC1
inactive: [10]
